{"source": "PubChem BioAssay AID743287", "about": "(Broad Institute, 2014)", "note": "Screen size: about 370,000 compounds; about 2,300 (0.62%) were called active.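 Rule for the calls: active = lowest replicate activation of at least 40%, so every replicate reaches that level; inactive = the rest.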 The full list was thinned out, with actives kept by preference."}
{"assay": "primary screen for activators of insulin secretion dependent on glucose, INS-1E cells, GLuc reporter luminescence (AID 743287);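 note: 0% = median of neutral control wells and 100% = median of IBMX positive control wells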", "conditions": "INS-1E GLuc reporter insulin secretion, 2-3 h, at 16.6 µM, stronger effect = higher value"}
{"compound": "Cc1onc(-c2c(F)cccc2Cl)c1C(=O)Nc1cccc(S(=O)(=O)N2CCCCC2)c1", "activation": "-9.79% (inactive)"}
{"compound": "COc1ccc(NC(=O)C2Cc3c(-c4cccc(NC(C)=O)c4)ccnc3O2)cc1OC", "note": "(stereo not given)", "activation": "-7.03% (inactive)"}
{"compound": "Cc1noc(C)c1NC(=O)Nc1ccc2c(c1)C(=O)N([C@@H](C)CO)C[C@H](C)[C@@H](CN(C)C)O2", "activation": "11.6% (inactive)"}
{"compound": "C=CCc1cccc2cc(C(=O)Nc3ccc(NC(C)=O)cc3)c(=O)oc12", "activation": "6.64% (inactive)"}
{"compound": "COc1ccc(/C=C2/C(=O)OCc3cc(OC)c(OC)cc32)c(OC)c1", "activation": "90.1% (active)"}
{"compound": "CN1c2ccc(-c3ccc(F)cc3)cc2[C@@H]2[C@@H](CCN2C(=O)c2cccnc2)[C@H]1CO", "activation": "18.2% (inactive)"}
{"compound": "COc1ccccc1CCn1cnc(-c2ccccc2)c1C(C)C", "activation": "40.3% (inactive)"}
{"compound": "O=C(COC(=O)/C=C/c1ccc(Cl)cc1)NC1CCS(=O)(=O)C1", "note": "(stereo not given)", "activation": "14.8% (inactive)"}
{"compound": "COc1ccc(C(=O)Nc2ccc(C3(C#N)CCCC3)cc2)cc1OC", "activation": "-6.21% (inactive)"}
{"compound": "CNC[C@@H]1Oc2ccc(N(C)C)cc2CC(=O)N(C)C[C@@H]1C", "activation": "2% (inactive)"}
{"compound": "COc1ccccc1CNC(=O)C[C@H]1C[C@@H]2c3cc(NC(=O)Nc4ccccc4F)ccc3O[C@@H]2[C@H](CO)O1", "activation": "13.4% (inactive)"}
{"compound": "O=C(CN(CC1CCCO1)C(=O)CNS(=O)(=O)c1ccccc1)NCc1ccccc1", "note": "(stereo not given)", "activation": "1.79% (inactive)"}
{"compound": "Cc1ccc(S(=O)(=O)N(C)c2nc3ccccc3n3c(C(C)C)nnc23)cc1", "activation": "66.1% (active)"}
{"compound": "O=C(C[C@@H]1CC[C@@H](NC(=O)c2ccc3c(c2)OCO3)[C@H](CO)O1)NCc1ccc(Cl)cc1", "activation": "-2.44% (inactive)"}
{"compound": "COc1cccc(-c2cnc3c(c2)C(=O)N([C@H](C)CO)C[C@H](C)[C@H](CN(C)S(=O)(=O)c2cccc(F)c2)O3)c1", "activation": "-6.84% (inactive)"}
{"compound": "Cc1ccc(NC(=O)C2CCN(S(=O)(=O)c3ccc4c(c3)NC(=O)CO4)CC2)cc1C", "activation": "-23% (inactive)"}
{"compound": "COc1ccc(-c2c(NC(=O)c3ccco3)oc3ccc(Cl)cc3c2=O)cc1", "activation": "106% (active)"}
{"compound": "CCOC(=O)c1cc(C(=O)Nc2ccc(S(=O)(=O)Nc3ccc(OC)cc3)cc2)nn1C", "activation": "17% (inactive)"}
{"compound": "CC(=O)Nc1cc(-c2ccc(N3CCN(C)CC3)cc2)cn2c(-c3cccc(C(=O)N(C)C)c3)cnc12", "activation": "40.3% (active)"}
{"compound": "C[C@@H]1CN([C@H](C)CO)C(=O)c2cc(C#Cc3ccncc3)cnc2O[C@H]1CN(C)Cc1ccncc1", "activation": "9.79% (inactive)"}
{"compound": "Cc1ccc(C)c(NC(=O)C2CCCN2C(=O)OC(C)(C)C)c1", "note": "(stereo not given)", "activation": "-3.08% (inactive)"}
{"compound": "CC(=O)N1[C@H](CN(C)S(=O)(=O)c2ccccc2)[C@H](c2ccccc2)[C@@H]1CO", "activation": "2.97% (inactive)"}
{"compound": "O=C(C[C@@H]1CC[C@H](NC(=O)C2CC2)[C@@H](CO)O1)NCc1ccncc1", "activation": "-4.07% (inactive)"}
{"compound": "C[C@@H]1CN([C@H](C)CO)S(=O)(=O)c2ccc(C3=CCCC3)cc2O[C@H]1CN(C)C(=O)CC1CC1", "activation": "-5.57% (inactive)"}
{"compound": "COc1ccc(CNC(=O)COC(=O)c2ccc(C)c(S(=O)(=O)N3CCOCC3)c2)cc1OC", "activation": "16.8% (inactive)"}
{"compound": "COc1ccc(CN2[C@@H](CO)[C@@H]3c4ccccc4N(C(=O)Nc4ccccc4)C[C@@H]32)cc1", "activation": "-18.4% (inactive)"}
{"compound": "CO[C@H]1CN(C)C(=O)c2cc(NS(=O)(=O)c3ccccc3C)ccc2OC[C@@H](C)NC[C@@H]1C", "activation": "2.17% (inactive)"}
{"compound": "CC(C)(C)c1ccc(S(=O)(=O)NC(=O)C2(C)CCN2C(=O)CC2CC2)cc1", "note": "(stereo not given)", "activation": "7.26% (inactive)"}
{"compound": "CN(C)C(=O)[C@@H]1[C@@H](CO)[C@@H]2Cn3c(ccc(-c4ccccc4)c3=O)[C@@H]2N1CCC(F)(F)F", "activation": "21.1% (inactive)"}
{"compound": "Cc1ccc(OCCC(=O)OCC(=O)N2c3ccccc3NC(=O)C2(C)C)cc1", "activation": "-29.1% (inactive)"}
{"compound": "Cc1c(C(=O)N(C)CCc2cnn(C)c2)oc2c(F)cccc12", "activation": "44.6% (active)"}
{"compound": "COc1ccc(CCNC(=O)CSc2nnc3ccc(-c4ccncc4)nn23)cc1", "activation": "4.35% (inactive)"}
{"compound": "CCc1cnc(N2[C@H](C#N)[C@H](c3ccccc3-c3ccccc3C)[C@H]2CO)s1", "activation": "-14.3% (inactive)"}
{"compound": "C[C@@H]1CN([C@H](C)CO)C(=O)c2cccc(NC(=O)CCCCCC(=O)Nc3ccccc3N)c2O[C@H]1CN(C)Cc1ccc(Oc2ccccc2)cc1", "activation": "-51.6% (inactive)"}
{"compound": "Cc1ccc2nc(CN(C)C(=O)[C@@H](Cc3ccccc3)NC(=O)[C@H]3O[C@@H](n4ccc(=O)[nH]c4=O)[C@H](O)[C@@H]3O)[nH]c2c1", "activation": "42.3% (active)"}
{"compound": "Cc1cc(Br)ccc1NC(=S)NC1CCCC1", "activation": "46.8% (active)"}
{"compound": "O=C(C[C@H]1CC[C@H](NC(=O)c2ccncc2)[C@H](CO)O1)Nc1ccccc1", "activation": "22% (inactive)"}
{"compound": "COc1ccc(CN(C)C[C@H]2Oc3c(NC(=O)c4cnccn4)cccc3C(=O)N([C@H](C)CO)C[C@@H]2C)cc1", "activation": "3% (inactive)"}
{"compound": "C/C=C/c1ccc([C@@H]2[C@@H](CN(C)C(C)=O)N(C(=O)C3CC3)[C@H]2CO)cc1", "activation": "-3.3% (inactive)"}
{"compound": "COc1ccc2c3c(n(C)c2c1)[C@@H](CO)N(Cc1ccccc1OC)CC31CN(CC2CCOCC2)C1", "activation": "10% (inactive)"}
{"compound": "COc1ccc2c3c(n(C)c2c1)[C@H](CO)N(C(=O)c1ccncc1)CC31CCN(CC2CC2)CC1", "activation": "14.2% (inactive)"}
{"compound": "COc1ccc(CCNC(=O)c2nnc(CS(=O)(=O)c3ccccc3)o2)cc1OC", "activation": "6.41% (inactive)"}
{"compound": "CC(C)CC#Cc1ccc([C@@H]2[C@@H](CO)N3C(=O)CN(C(=O)c4cnccn4)C[C@@H]23)cc1", "activation": "25.5% (inactive)"}
{"compound": "CCSc1ncnc2c(C#N)c3n(c12)CCCCC3", "activation": "47.4% (active)"}
{"compound": "O=C(O)CCCN1C(=O)c2ccccc2Sc2ncccc21", "activation": "3.02% (inactive)"}
{"compound": "C[C@H]1CN(C)C(=O)c2cccc(N(C)C)c2O[C@@H]1CN(C)C", "activation": "-6.84% (inactive)"}
{"compound": "CCCNC(=O)N1CC(=O)N2[C@H](CO)[C@@H](c3ccc(-c4ccc(F)cc4)cc3)[C@H]2C1", "activation": "-19.7% (inactive)"}
{"compound": "CCC(=O)Nc1ccc2c(c1)C(=O)N(C)C[C@H](OC)[C@@H](C)CN(Cc1nccs1)[C@H](C)CO2", "activation": "5.56% (inactive)"}
{"compound": "COC(=O)C1=C(C)N(Cc2cccc(C(F)(F)F)c2)C(=NCc2ccccc2)NC1c1ccc(Cl)cc1", "note": "(stereo not given)", "activation": "160% (active)"}
{"compound": "O=C(NCCc1ccccc1)c1c[nH]c2ccc(F)cc2c1=O", "activation": "-9.34% (inactive)"}
